This is a sample that favours compounds with a hit; in the whole collection about 21% have one here.
D3 ag: qHTS of D3 Dopamine Receptor Agonist: qHTS; D(3) dopamine receptor (Homo sapiens), P35462; D3R DiscoveRx beta-arrestin cells, luminescence, 90 min; max activation, %; actives 0.58% (n = 410,000); in the data active means max activation above about 30%
Target sequence (P35462 whole entry, looked up): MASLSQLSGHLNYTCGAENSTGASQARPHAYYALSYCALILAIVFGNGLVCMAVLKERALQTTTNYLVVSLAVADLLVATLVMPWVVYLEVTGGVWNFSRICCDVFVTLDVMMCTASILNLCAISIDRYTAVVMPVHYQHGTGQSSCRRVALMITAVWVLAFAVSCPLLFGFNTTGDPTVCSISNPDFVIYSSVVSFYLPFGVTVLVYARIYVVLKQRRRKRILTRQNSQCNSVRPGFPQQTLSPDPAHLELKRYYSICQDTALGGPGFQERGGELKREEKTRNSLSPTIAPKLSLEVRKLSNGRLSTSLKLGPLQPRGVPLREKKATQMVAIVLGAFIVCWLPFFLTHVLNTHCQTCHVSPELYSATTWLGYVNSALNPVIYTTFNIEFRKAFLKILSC
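Agonist-mode cell screen: cells plated at 1500/well and incubated overnight at 37 °C, then exposed to library compounds for 90 min at 37 °C. Detection reagent was added for 30–60 min at room temperature, and luminescence was read.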
ClpP mod: qHTS Assay for Activators of ClpP. purified B. subtilis ClpP, FRET peptide cleavage, 20 min. Potency, µM (doses to about 57.5 µM). actives 1.9% (n = 340,000); active means well fitted falling curve with a large enough effect; inconclusive means small, poorly fitted or top-dose-only effect; inactive means no such curve, though single readings can be large or run the other way; further: the source files actives as falling curves though it sought activators and does not explain the sign; nearly all actives have a fitted effect of over 65% in size
Target sequence (P80244 whole entry, looked up): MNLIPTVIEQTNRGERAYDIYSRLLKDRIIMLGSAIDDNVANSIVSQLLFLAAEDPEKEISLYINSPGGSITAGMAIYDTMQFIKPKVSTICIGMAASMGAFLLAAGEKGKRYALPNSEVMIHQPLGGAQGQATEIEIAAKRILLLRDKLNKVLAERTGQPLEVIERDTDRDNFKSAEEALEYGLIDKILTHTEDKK
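ClpP 10 microg/mL final, pH 8 Tris/KCl buffer with BSA, glycerol, Tween-20; compound pinned in; FRET-FV substrate; RT 20 min; Ex320/Em430; ΔFRET vs ADEP 5.8 microM, DMSO, no enzyme.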
IL1B secr inh: qHTS for Inhibitors of Inflammasome Signaling: IL-1-beta AlphaLISA Primary Screen | THP-1 LPS/ATP IL-1B secretion, AlphaLISA, 16 h; hits give low values | activity change, % at 57.5 µM | actives 4.7% (n = 360,000) | AID 743279, 2014; in the data active means activity change below about -50%; inconclusive means mostly about -30% to -49%
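Secreted IL-1B measured by AlphaLISA bead assay after 16 h compound exposure of THP-1 cells; compounds (final up to 57.5 uM) added 1 h before LPS (250 ng/mL) and ATP (1.25 mM) stimulation; lower signal means less secretion.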
DT40 TDP1 CPT: qHTS for Inhibitors of human tyrosyl-DNA phosphodiesterase 1 (TDP1): qHTS in cells in presence of CPT. chicken DT40 Tdp1-/-;hTDP1 cells + 20 nM CPT, ATP luminescence, 48 h. Potency, µM (doses to about 46.2 µM), most hits filed as inhibitors. actives 12% (n = 420,000); further: nearly all actives have a fitted effect of over 55% in size
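Cell growth measured by CellTiter-Glo luminescence after a minimum 48 h, 37 C compound exposure with 20 nM CPT in Tdp1-knockout DT40 cells stably expressing hTDP1, seeded 400/well; qHTS titration format.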
D3 antag: qHTS of D3 Dopamine Receptor Antagonist: qHTS; D(3) dopamine receptor (Homo sapiens), P35462; D3R cells, DiscoveRx beta-arrestin luminescence, antagonist mode; hits give low values; max response, negative = inhibition, %; actives 2.5% (n = 360,000); AID 652054, 2013; in the data active means max response below about -50%; inconclusive means no clear call, values can overlap the other calls
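Cells expressing the human receptor were seeded at 1500 cells/well, incubated overnight at 37 degrees C in 5% CO2, then exposed to library compounds with dopamine controls for 90 minutes at 37 degrees C before luminescent detection.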
TDP1 cell noCPT: qHTS for Inhibitors of human tyrosyl-DNA phosphodiesterase 1 (TDP1): qHTS in cells in absence of CPT; DT40 Tdp1-/- hTDP1 cells, no CPT, ATP luminescence, 48 h; Potency, µM (titrated, usually from 46.2 µM), actives largely listed as inhibitors; actives 15% (n = 420,000); AID 686978, 2013; further: nearly all actives have a fitted effect of over 55% in size
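No-CPT arm: Tdp1-/-;hTDP1 DT40 cells (400/well) plus compounds, incubated ≥48 hr at 37 °C. Readout CellTiter-Glo luminescence.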
Hits are given with their value; – = inactive; ? = inconclusive; · = no result shown; ! = not active in a repeat. Unless noted, the call rests on the fitted dose curve; in most records, active means well fitted inhibition curve with a large enough effect; inconclusive means small, poorly fitted or top-dose-only effect; inactive means flat fitted curve, though single readings scatter.

SMILES | D3 ag | ClpP mod | IL1B secr inh | DT40 TDP1 CPT | D3 antag | TDP1 cell noCPT
C/C(=C\C(=S)Nc1ccccc1)Nc1cccc2ccccc12 | – | ? | – | ? | – | 23µM
Cn1cnc2cc(NCc3ccccc3Cl)ccc21 | – | · | – | – | – | –
CCNC(=S)N/N=C1\C(=O)c2cccc3cccc1c23 | – | – | – | – | – | –
COc1ccc(/C=N/N2CCN(C3c4ccccc4-c4ccccc43)CC2)cc1O | – | – | – | ? | – | 18µM
Cc1ccc(NC(=S)Nc2ccc(S(=O)(=O)N3CCOCC3)cc2)cc1S(=O)(=O)N1CCOCC1 | – | · | – | ? | – | –
CN1CCN(C(c2ccccc2)c2nnnn2C(C)(C)C)CC1 (stereo unspecified) | – | – | – | – | – | –
CCOC(=O)c1c(C)oc2ncnc(N3CCN(c4ccccc4)CC3)c12 | – | – | · | 8.2µM | · | 8.2µM
CCCCCCSc1cc(-c2nc3ccc(Cl)cn3c2NC2CCCCC2)ccc1OC | – | – | – | ? | – | 16µM
Cc1ccc(N2CCN(C(=O)NCc3noc4ccc(C)cc34)CC2)c(C)c1 | – | – | · | ? | · | ?
CCOc1ccccc1NC(=O)C(=O)CC(=O)c1cccc(OC)c1 | – | – | – | ? | – | ?
CCOC(=O)c1c(C)[nH]c(C(=O)COC(=O)/C=C/c2ccc(OC(F)F)cc2)c1C | – | – | – | – | – | –
Cc1c(C(=O)OCC(=O)Nc2c(C)n(C)n(-c3ccccc3)c2=O)oc2ccccc12 | – | · | – | – | – | –
Cc1csc(NC(=O)C(C)Oc2ccc(Cl)cc2C)n1 (stereo unspecified) | – | – | – | ? | – | ?
Cc1ccc(N2C(=O)c3cccc4cccc(c34)C2=O)cc1 | – | · | – | – | – | –
FC(F)(F)c1ccc2c(c1)n(Cc1ccccc1)c1[n+]2CCCCC1 | – | – | – | ? | – | ?
CCOC(=O)C1=C(C)Nc2ccccc2N=C1N | – | · | – | – | – | –
CCCCOc1cc(C(=O)OCCN(CC)CC)ccc1N | – | – | – | ? | – | ?
Cc1cccc(-c2noc(-c3ccc(NCC4CCCO4)c([N+](=O)[O-])c3)n2)c1 (stereo unspecified) | – | – | · | ? | · | ?
COc1ccc(CCNC(=O)c2ccc(SC)cc2OC)cc1 | – | · | ? | – | – | ?
CCOc1ccc(C(=O)c2cn(CC(=O)Nc3cc(OC)cc(OC)c3)c3ccc(F)cc3c2=O)cc1 | – | – | · | ? | · | 20.6µM
O=C(c1cccc(S(=O)(=O)N2CCCC2)c1)N1CCN(c2ncccn2)CC1 | – | – | – | – | – | –
CCOC(=O)Nc1nc(-c2ccccc2)c(C(=O)c2ccc(Cl)cc2)s1 | – | – | – | 0.73µM | ? | 0.92µM
O=C(OCC(=O)N(CCc1ccccc1)Cc1ccccc1)c1ccccc1O | – | – | – | 18µM | – | ?
CCCCC(=O)Nc1nc2ccc3nc(C)sc3c2s1 | – | – | – | ? | -80 | ?
CCc1ccc(C2=C(C)C(N3CCC(C(=O)NCCc4ccco4)CC3)=NS2(=O)=O)cc1 | – | – | · | ? | · | 18µM
SMILES | D3 ag | ClpP mod | IL1B secr inh | DT40 TDP1 CPT | D3 antag | TDP1 cell noCPT
Cc1ccc2oc(C(=O)N(Cc3ccncc3)CC3CCCO3)c(C)c2c1 (stereo unspecified) | – | – | – | ? | – | ?
CC(=O)N1c2ccc(S(=O)(=O)N3CCC(C(=O)NCc4ccccc4)CC3)cc2CC1C (stereo unspecified) | – | – | – | ? | – | –
Fc1ccccc1OCc1nc(-c2ccc(-n3cccc3)cc2)no1 | – | ? | · | – | · | –
COc1ccc(OC)c(CNC(=O)CSc2c3c(nc4cc(Cl)ccc24)CCCC3)c1 | – | – | · | 16µM | · | 23µM
CC1=C(c2ccc(C)cc2)S(=O)(=O)NC1=NCc1cccc(F)c1 | – | – | · | – | · | ?
Cc1ccc(Cc2c(-c3ccccc3)nc3c(C)cc(Br)cn23)cc1 | – | – | – | ? | – | 10.3µM
COc1ccc(-c2ccc(C(=O)N3CCN(C)CC3)c3occc23)c(C)c1 | – | – | – | 15µM | ? | 6.5µM
c1ccc2c(N3CCCCC3)nc(N3CCCCC3)nc2c1 | – | – | – | 18µM | – | ?
CC(=O)c1cccc(NC(=O)CSc2ncc(C(=O)Nc3ccccc3)c(=O)n2C)c1 | – | – | – | 7.3µM | – | 7.3µM
O=C(Cc1n[nH]c(=O)c2ccccc12)OCC(=O)c1ccccc1 | – | – | – | – | – | –
CCN1C(=O)c2ccccc2S(=O)c2ccc(C(=O)NC3CC3)cc21 (stereo unspecified) | – | – | – | – | – | –
O=C(O)c1ccccc1Nc1ccccc1 | – | – | – | 21µM! | – | ?
Cc1cc(C)cc(-n2ccn(CC(=O)Nc3ccccc3C(F)(F)F)c(=O)c2=O)c1 | – | – | · | – | · | –
CC(C(=O)NC(C)(C)C)N(Cc1cccs1)C(=O)CCN1CCc2ccccc21 (stereo unspecified) | – | · | – | 23µM | – | ?
Cc1ccccc1CN1C(=O)c2ccccc2Sc2ccc(C(=O)NCCN3CCOCC3)cc21 | – | – | – | ? | – | 23µM
Cc1ccccc1-c1cc2nc(NCCOc3ccccc3Cl)n(C)c(=O)c2s1 | – | – | – | ? | – | ?
COCCCNC(=S)Nc1ccccc1C | – | – | – | – | – | –
CC(=O)NCCNc1ncncc1-c1ccccc1C | · | · | · | – | · | –
COc1ccc(C(=O)Nc2cc(OC)c(Cl)cc2OC)cc1 | – | – | – | – | – | ?
COc1ccc(C2C(=O)N(C3CCCCCC3)CC(=O)N2CCc2ccccc2)cc1 (stereo unspecified) | – | – | · | ? | · | ?
CCc1cc2c(NCCN3CCCCC3)ncnc2s1 | – | – | – | – | -86.3 | –
Cc1[nH]c2ccc(-c3nnc(SCC(=O)NCc4ccco4)n3Cc3ccccc3)cc2c1C | – | ? | – | ? | – | 23µM
O=C1Nc2ccc(Br)cc2/C1=C/C(=O)c1ccc2c(c1)OCO2 | – | – | ? | 5.8µM | ? | 3.26µM
O=C(N/N=C/c1cccc(F)c1)c1cc(-c2ccco2)nc2ccccc12 | – | 31.6µM | – | 14.6µM | – | 10.3µM
